Source: PubChem BioAssay AID488890 (Southern Research Specialized Biocontainment Screening …, 2010)
The whole screen tested about 320,000 compounds, of which about 1,300 (0.41%) were called active. Another 3% or so got no clear call; they are omitted. The rule behind the calls is not given here. Not all results are given here. Entries with a potency or affinity are not part of this list.

Assay: growth inhibition of non-replicating M. tuberculosis (AID 488890);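 note: plate controls were DMSO cells for no effect and high antibiotic wells for full effect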
Conditions: Mycobacterium tuberculosis non-replicating, at 25 µM, stronger effect = higher value

Row | SMILES | inhibition [%]
1 | Cc1nc(-c2ccc(-n3nncc3-c3ccco3)cc2)cs1 | 58.1
2 | Cc1ccc(C(=O)O/N=C(\N)Cc2cccs2)c(Cl)c1 | 60.4
3 | C#CCOCCOCCOCCNc1nc(N2CCN(C(=O)[C@H](CCC(=O)O)n3cc(C(N)CC(C)C)nn3)CC2)nc(N2CCN(C(=O)[C@H](CCC(=O)O)n3cc(C(N)[C@H](C)CC)nn3)CC2)n1 (some centres undefined) | -2.67
4 | CCc1nc(CN2CCN(c3cc(C(F)(F)F)ccn3)CC2)c(C)[nH]1 | 20.5
5 | CCCCN(CC)CCCNC(=O)c1cc2c(-c3ccc(OC)c(OC)c3)nn(C)c2s1 | 34.8
6 | CCN(CC)CCNC(=O)c1cc2c(-c3ccc(Cl)cc3)nn(C)c2s1 | 67.4
7 | Cc1nc(C(=O)N(C)C)nn1-c1ccc(Cl)cc1Cl | -3
8 | COc1ccc(NC(=O)C2=Cc3ccccc3OC2)cc1 | 76.7
9 | COc1ccc(C(CNC(=O)CSc2ccc(Br)cc2C)N2CCOCC2)cc1 (centres undefined) | 7.11
10 | CCN1C(=O)/C(=C\N(C(C)=O)c2ccccc2)OC1=S | 6.17
11 | CCc1nc(N(CC)CC)c2oc3ccccc3c2n1 | 25.6
12 | c1ccc(Oc2nc(-c3cccnc3)nc3ccccc23)cc1 | 18.6
13 | Cc1ccc(Oc2nc(-c3cccnc3)nc3ccccc23)c([N+](=O)[O-])n1 | -3.06
14 | Fc1ccc(F)c(NC2=NCCCCC2)c1 | -19
15 | O=C(NNC1=C(C(=O)C(F)(F)F)CCC1)c1cccnc1 | -16.6
16 | O=C(NNC1=C(C(=O)C(F)(F)F)CCC1)c1cccc(O)c1 | 58.3
17 | COc1ccccc1C(=O)NNC1=C(C(=O)C(F)(F)F)CCC1 | 77.4
18 | O=C(NNC1=C(C(=O)C(F)(F)F)CCC1)c1ccncc1 | 56.2
19 | Cc1ccc(CNC(=O)CN(c2ccc(C(C)C)cc2)S(=O)(=O)c2c(C)noc2C)cc1 | 7.31
20 | Cc1ccsc1/C=N/NC(=O)Cn1nc(C)c([N+](=O)[O-])c1C | -14.9
21 | COc1ccccc1N1C[C@@H]2C[C@@H](c3ccco3)N3CCC[C@@]23C1=O | 14.9
22 | COC(=O)C1=C(N)Oc2cc(C)n(CC3CCCO3)c(=O)c2C1c1ccccc1 (centres undefined) | 2.48
23 | Cc1ccnc(NC(=O)C2CCN(S(=O)(=O)c3cccc4nonc34)CC2)c1 | 9.48
24 | Cc1ccccc1NC(=O)c1cccc(S(=O)(=O)Nc2cccc(C(=O)O)c2)c1 | 19.2
25 | CC1(C)Oc2ccc(C(=O)NN)cc2NC1=O | 9.35

Row | SMILES | inhibition [%]
26 | CC1=C/C(=C\c2ccc3c(c2)OCO3)C(=O)S1 | 31.9
27 | COc1ccc(/C=C2\N=C(SC)SC2=O)cc1OC | 76.1
28 | CC1(C)CC(=O)C(C=Nc2ccc(N)cc2)=C(O)C1 | 23.2
29 | CCOc1ccc(N=CC2=C(O)CC(C)(C)CC2=O)cc1 | 31.2
30 | CCOc1cc(C2NCc3ccccc3-n3cccc32)ccc1OC (centres undefined) | 1.16
31 | O=C1CN(C(=O)COC(=O)CCC(=O)c2ccc(Cl)cc2)c2ccccc2N1 | 16.1
32 | COc1ccc(CNCc2ccc3ccccc3c2)c(OC)c1 | 23.2
33 | COc1cccc(CNCc2ccc(OC)cc2OC)c1 | 16.2
34 | COc1ccc(C)cc1NC(=O)c1sc2ncn(CC(=O)N3CCCCC3)c(=O)c2c1C | -1.26
35 | Cc1nc2ccc(NC(=O)c3ccc(C)c(S(=O)(=O)N4CCOCC4)c3)cc2s1 | 29.1
36 | CCN1CCC(O)(c2ccccc2)C(C(=O)c2ccccc2)C1 (centres undefined) | 3.22
37 | CC1C(C)C(O)(c2ccccc2)CCN1C (centres undefined) | -18.2
38 | OC1(c2ccccc2)CCN(Cc2ccccc2)CC1 | -5.95
39 | OC(c1ccccc1)C1CN(Cc2ccccc2)CCC1(O)c1ccccc1 (centres undefined) | 16.7
40 | O=C(NCc1ccco1)[C@@H]1CSC2c3ccccc3C(=O)N21 (some centres undefined) | -2.9
41 | CCCN(CC(=O)Nc1ccccc1OC)C(=O)c1ccc(=O)[nH]c1 | -2.3
42 | CN1CCN(c2ccc(NC(=O)c3ccc(Br)o3)cc2)CC1 | -1.79
43 | CS(=O)(=O)N1CCN(c2ccc(NC(=O)c3ccc(-c4ccc(Cl)cc4)o3)cc2)CC1 | -19.8
44 | NC(=O)C1CCN(C(=S)c2ccc(-c3ccc(Br)cc3)o2)CC1 | 76.2
45 | CN1CCN(c2ccc(NC(=O)c3ccc(-c4ccccc4F)o3)cc2)CC1 | 79.5
46 | CN1CCN(c2ccccc2NC(=O)c2ccc(-c3ccc(Br)cc3)o2)CC1 | 7.26
47 | S=C(c1ccc(-c2ccc(Br)cc2)o1)N1CCOCC1 | 74
48 | COC(=O)c1ccccc1NC(=O)CSc1ccc(C)cc1 | 66.9
49 | Cc1onc(-c2c(Cl)cccc2Cl)c1C(=O)NC(=S)Nc1sc2c(c1C(N)=O)CCC(C)C2 (centres undefined) | 1.7
50 | Cc1ccccc1C(=O)NC(=S)NC1CCSC1=O (centres undefined) | 6.25

Row | SMILES | inhibition [%]
51 | COc1ccc(NS(=O)(=O)c2ccc(NC(=S)NC(=O)c3ccc(Br)cc3)cc2)nn1 | 52.8
52 | CSCCC(NC(N)=O)C(=O)Nc1ccc(C)cc1 (centres undefined) | -6.3
53 | Cc1ccc2cc3c(nc2c1)N(c1ccccc1)CC3 | -3.46
54 | COc1ccc2cc3c(nc2c1)OCC3 | 52
55 | CCOC(=O)NC(=O)/C(N=Nc1cccc(C(F)(F)F)c1)=C(\C)O | 22.5
56 | COc1ccc(NC(=O)COC(=O)CN2C(=O)C3CC=CCC3C2=O)c([N+](=O)[O-])c1 (centres undefined) | 3.95
57 | O=C(O)c1ccc(-[n+]2c(-c3ccccc3)cc(-c3ccccc3)cc2-c2ccccc2)cc1 | -4.01
58 | CS(=O)(=O)N(CC(=O)N1CCOCC1)c1cc(C(F)(F)F)ccc1Cl | -10.6
59 | COc1ccc(C(=O)OCC(=O)c2ccc(Cl)s2)c(OC)c1OC | 52.4
60 | COc1ccc(C(=O)OCC(=O)c2ccc(Br)s2)c(OC)c1 | 66.5
61 | O=C(NCCSc1ccccc1)c1ccc(CN2CCOCC2)cc1 | 11.6
62 | Cn1c(N2CCN(C(c3ccccc3)c3ccccc3)CC2)nc2c1c(=O)[nH]c(=O)n2C | -1.75
63 | Nc1ccc2c(c1)C(=O)c1ccccc1C2=O | -1.17
64 | Nc1ccc2c(c1)C(=O)c1ccccc1-2 | 79.4
65 | O=C(CSc1nnc(C2COc3ccccc3O2)o1)Nc1ccc(F)cc1Cl (centres undefined) | 27.9
66 | Cc1cc(NC(=O)CSc2nnc(C3COc4ccccc4O3)o2)no1 (centres undefined) | 1.04
67 | CCOc1ccc(/C(C)=N\NC(=O)Cc2ccccc2)cc1 | 3
68 | CCC/C(=N/NC(=O)c1cccc(Cl)c1)c1ccccc1 | 76.9
69 | C/C(=N\NC(=O)c1ccccc1O)C1CC1 | -6.46
70 | CCOc1ccc(OCc2ccc(C(=O)N/N=C(\C)c3ccccn3)cc2)cc1 | 94.8
71 | C/C(=N\NC(N)=O)c1cccc(Cl)c1 | -5.88
72 | CSC(=NNC(=O)c1ccccc1O)SC | 14.8
73 | CC(/C=C/c1ccccc1)=N\NC(=O)CCc1ccccc1 | -7.22
74 | C/C(CCc1ccccc1)=N\NC(=O)CCc1ccccc1 | 2.92
